Laboratory results: ChEMBL document CHEMBL3988442, “University of Dundee, Small-Polar-MMV Screening Library” (2021)
For part of these data: Results with a measured potency or affinity are listed apart.

Experiments:
Design in all cases: scale not given: direction of the effect not stated beside the values
[1] = target: Protein translocase subunit SecA (Escherichia coli (strain K12)) (UniProt P10408); experiment: Assay to Identify E. coli SecA ATPase Inhibitors; assay type: functional; conditions: 30 µM
Chain of Protein translocase subunit SecA (Escherichia coli (strain K12)) (P10408 whole entry): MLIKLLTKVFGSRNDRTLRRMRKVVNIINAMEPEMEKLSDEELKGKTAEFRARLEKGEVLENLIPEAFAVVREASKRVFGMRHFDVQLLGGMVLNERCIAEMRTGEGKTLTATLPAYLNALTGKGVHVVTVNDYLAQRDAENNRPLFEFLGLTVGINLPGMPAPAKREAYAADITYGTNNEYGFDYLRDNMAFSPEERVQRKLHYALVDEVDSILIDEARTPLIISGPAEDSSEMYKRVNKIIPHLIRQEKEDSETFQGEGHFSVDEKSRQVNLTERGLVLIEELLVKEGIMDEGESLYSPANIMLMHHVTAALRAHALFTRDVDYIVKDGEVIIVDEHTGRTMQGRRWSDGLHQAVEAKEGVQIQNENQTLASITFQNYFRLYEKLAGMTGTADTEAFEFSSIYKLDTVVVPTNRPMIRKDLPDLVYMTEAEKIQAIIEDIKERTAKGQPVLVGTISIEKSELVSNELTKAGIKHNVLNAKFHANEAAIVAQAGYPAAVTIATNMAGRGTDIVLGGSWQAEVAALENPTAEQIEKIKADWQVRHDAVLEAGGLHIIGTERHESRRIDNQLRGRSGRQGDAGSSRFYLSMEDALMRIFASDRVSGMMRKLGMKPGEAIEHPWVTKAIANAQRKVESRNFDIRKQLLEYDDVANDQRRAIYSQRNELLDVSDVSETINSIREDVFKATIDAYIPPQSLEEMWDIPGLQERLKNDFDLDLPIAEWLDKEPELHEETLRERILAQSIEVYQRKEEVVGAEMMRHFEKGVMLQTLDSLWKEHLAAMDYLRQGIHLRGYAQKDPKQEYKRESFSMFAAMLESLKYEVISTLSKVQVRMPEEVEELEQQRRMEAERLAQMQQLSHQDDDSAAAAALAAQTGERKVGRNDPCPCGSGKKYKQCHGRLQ

[2] = target: T1, Ubiquitin-activating enzyme e1, putative (Leishmania donovani (strain BPK282A1)) (UniProt E9BSI1); experiment: Leishmania donovani Ubiquitin Activating Enzyme (LdE1); assay type: functional; conditions: 30 µM
T1 sequence (whole entry): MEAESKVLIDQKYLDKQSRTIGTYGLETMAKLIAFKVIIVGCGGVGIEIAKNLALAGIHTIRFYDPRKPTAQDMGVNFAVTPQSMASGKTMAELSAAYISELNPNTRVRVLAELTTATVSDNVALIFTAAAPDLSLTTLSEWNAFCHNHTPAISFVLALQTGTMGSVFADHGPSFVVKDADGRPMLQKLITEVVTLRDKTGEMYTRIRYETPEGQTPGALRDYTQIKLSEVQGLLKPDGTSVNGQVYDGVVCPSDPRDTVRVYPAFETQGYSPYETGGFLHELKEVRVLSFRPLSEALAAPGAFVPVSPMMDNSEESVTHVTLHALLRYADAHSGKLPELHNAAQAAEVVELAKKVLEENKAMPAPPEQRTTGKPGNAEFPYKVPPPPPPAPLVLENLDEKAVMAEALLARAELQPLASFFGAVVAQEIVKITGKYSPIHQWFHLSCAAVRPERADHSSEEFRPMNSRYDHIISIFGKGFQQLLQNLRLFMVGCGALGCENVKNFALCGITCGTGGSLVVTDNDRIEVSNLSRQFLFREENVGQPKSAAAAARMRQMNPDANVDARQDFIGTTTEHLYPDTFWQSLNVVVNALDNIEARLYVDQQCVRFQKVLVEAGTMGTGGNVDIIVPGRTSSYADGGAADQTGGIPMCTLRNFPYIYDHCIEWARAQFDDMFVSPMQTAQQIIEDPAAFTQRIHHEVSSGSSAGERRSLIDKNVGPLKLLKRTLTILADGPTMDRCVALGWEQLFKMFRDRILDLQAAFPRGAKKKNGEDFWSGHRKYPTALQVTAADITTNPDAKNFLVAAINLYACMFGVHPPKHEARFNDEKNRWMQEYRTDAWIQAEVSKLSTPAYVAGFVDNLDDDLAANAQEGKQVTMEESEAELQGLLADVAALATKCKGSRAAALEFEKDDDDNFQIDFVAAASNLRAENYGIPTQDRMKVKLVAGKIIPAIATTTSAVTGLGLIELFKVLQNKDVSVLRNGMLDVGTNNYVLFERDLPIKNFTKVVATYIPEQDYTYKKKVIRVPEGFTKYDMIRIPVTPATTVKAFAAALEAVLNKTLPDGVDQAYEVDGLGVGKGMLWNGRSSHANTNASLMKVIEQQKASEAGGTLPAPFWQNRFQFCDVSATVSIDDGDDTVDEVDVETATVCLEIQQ

[3] = target: Sialic acid-binding Ig-like lectin 9 (Homo sapiens) (UniProt Q9Y336); experiment: Hs-Siglec9 ALPHAscreen SOP 20170721; conditions: 10 µM
Chain of Sialic acid-binding Ig-like lectin 9 (Homo sapiens) (Q9Y336 whole entry): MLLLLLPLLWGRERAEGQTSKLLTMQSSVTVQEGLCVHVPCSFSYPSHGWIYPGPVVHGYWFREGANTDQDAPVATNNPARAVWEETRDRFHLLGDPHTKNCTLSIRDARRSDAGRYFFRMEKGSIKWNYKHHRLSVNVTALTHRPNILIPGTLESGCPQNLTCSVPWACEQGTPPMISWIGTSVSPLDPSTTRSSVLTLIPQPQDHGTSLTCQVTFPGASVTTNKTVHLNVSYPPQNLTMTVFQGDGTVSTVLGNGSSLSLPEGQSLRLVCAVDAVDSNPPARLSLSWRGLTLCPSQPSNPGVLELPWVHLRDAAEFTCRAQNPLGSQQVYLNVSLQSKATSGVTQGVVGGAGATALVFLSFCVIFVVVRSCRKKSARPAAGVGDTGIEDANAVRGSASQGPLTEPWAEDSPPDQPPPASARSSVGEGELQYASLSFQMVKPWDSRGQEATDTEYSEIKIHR

Trypanosoma cruzi = experiment: Trypanosoma cruzi phosphomannomutase and mannose-1-phosphate guanylyltransferase assay; assay type: functional; conditions: 10 µM
[4] = target: T2, Arginase-2, mitochondrial (Homo sapiens) (UniProt P78540); experiment: in vitro enzyme assay to detect the production of urea directly proportional to the activity of Arginase II; assay type: functional; conditions: 33.3 µM; also: in the data most compounds retested in dose-response had high values
T2 sequence (whole entry): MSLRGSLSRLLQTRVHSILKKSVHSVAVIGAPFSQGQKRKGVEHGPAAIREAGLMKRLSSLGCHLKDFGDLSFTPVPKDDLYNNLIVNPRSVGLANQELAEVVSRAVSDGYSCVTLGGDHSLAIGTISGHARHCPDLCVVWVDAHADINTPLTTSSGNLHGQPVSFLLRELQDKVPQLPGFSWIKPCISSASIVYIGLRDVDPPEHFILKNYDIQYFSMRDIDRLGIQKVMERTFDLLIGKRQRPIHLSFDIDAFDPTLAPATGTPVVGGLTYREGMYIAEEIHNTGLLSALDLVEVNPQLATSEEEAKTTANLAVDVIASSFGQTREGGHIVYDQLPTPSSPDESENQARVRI

[5] = target: T3, Proteasome subunit beta (Trypanosoma cruzi) (UniProt O96673); experiment: Trypanosoma cruzi proteasome chymotrypsin-like activity (TcProtChymo) assay.; also: in the data most compounds retested in dose-response had high values; assay type: functional; conditions: 9.37 µM
T3 sequence (whole entry): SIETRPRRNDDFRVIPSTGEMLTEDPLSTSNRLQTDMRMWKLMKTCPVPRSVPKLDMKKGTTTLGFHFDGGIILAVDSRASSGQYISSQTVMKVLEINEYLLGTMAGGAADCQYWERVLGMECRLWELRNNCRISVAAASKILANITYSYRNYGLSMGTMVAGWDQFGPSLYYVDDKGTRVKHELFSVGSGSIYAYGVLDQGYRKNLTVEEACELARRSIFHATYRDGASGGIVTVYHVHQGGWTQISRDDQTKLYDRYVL

Homo sapiens = species on record: Homo sapiens; experiment: To identify inhibition of the IFN signalling (Jak-Stat) pathway via expression of an eGFP reporter gene under the control of an IFN-stimulated response element (ISRE) containing MxA promoter.; assay type: functional; conditions: 30 µM
[6] = target: T4, Tyrosyl-tRNA synthetase, putative (Trypanosoma cruzi (strain CL Brener)) (UniProt Q4DSP6); experiment: Trypanosoma cruzi tyrosyl tRNA synthetase (TcYRS) _High Tyrosine SOP; assay type: functional; conditions: 30 µM; also: in the data most compounds retested in dose-response had high values
T4 sequence (whole entry): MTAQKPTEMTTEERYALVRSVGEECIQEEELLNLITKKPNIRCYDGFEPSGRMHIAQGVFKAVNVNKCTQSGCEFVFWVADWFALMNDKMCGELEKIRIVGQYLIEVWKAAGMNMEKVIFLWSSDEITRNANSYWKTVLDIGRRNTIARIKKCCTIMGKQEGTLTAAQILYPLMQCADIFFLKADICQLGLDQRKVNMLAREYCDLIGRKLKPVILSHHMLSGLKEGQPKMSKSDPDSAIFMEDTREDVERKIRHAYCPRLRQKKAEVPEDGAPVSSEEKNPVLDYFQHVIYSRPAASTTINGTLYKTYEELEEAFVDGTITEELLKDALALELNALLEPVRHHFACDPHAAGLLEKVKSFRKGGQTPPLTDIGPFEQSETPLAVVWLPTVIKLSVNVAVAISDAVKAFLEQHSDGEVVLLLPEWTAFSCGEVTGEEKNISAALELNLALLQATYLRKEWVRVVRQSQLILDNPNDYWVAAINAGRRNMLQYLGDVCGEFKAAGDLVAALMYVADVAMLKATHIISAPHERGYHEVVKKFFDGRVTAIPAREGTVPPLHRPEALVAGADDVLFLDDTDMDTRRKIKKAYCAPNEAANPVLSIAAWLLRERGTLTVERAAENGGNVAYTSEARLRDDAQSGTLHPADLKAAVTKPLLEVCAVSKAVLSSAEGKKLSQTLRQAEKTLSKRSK

[7] = target: T4, Tyrosyl-tRNA synthetase, putative (Trypanosoma cruzi (strain CL Brener)); experiment: Trypanosoma cruzi tyrosyl tRNA synthetase (TcYRS) SOP; assay type: functional; conditions: 30 µM
[8] = target: Chromo domain-containing protein 1 (Saccharomyces cerevisiae (strain ATCC 204508 / S288c) (Baker's yeast)) (UniProt P32657); experiment: ScCHD-1 Enzyme Inhibition Assay; assay type: functional; conditions: 30 µM; also: in the data most compounds retested in dose-response had high values
Chain of Chromo domain-containing protein 1 (Saccharomyces cerevisiae (strain ATCC 204508 / S288c) (Baker's yeast)) (P32657 whole entry, the tested form may be a part): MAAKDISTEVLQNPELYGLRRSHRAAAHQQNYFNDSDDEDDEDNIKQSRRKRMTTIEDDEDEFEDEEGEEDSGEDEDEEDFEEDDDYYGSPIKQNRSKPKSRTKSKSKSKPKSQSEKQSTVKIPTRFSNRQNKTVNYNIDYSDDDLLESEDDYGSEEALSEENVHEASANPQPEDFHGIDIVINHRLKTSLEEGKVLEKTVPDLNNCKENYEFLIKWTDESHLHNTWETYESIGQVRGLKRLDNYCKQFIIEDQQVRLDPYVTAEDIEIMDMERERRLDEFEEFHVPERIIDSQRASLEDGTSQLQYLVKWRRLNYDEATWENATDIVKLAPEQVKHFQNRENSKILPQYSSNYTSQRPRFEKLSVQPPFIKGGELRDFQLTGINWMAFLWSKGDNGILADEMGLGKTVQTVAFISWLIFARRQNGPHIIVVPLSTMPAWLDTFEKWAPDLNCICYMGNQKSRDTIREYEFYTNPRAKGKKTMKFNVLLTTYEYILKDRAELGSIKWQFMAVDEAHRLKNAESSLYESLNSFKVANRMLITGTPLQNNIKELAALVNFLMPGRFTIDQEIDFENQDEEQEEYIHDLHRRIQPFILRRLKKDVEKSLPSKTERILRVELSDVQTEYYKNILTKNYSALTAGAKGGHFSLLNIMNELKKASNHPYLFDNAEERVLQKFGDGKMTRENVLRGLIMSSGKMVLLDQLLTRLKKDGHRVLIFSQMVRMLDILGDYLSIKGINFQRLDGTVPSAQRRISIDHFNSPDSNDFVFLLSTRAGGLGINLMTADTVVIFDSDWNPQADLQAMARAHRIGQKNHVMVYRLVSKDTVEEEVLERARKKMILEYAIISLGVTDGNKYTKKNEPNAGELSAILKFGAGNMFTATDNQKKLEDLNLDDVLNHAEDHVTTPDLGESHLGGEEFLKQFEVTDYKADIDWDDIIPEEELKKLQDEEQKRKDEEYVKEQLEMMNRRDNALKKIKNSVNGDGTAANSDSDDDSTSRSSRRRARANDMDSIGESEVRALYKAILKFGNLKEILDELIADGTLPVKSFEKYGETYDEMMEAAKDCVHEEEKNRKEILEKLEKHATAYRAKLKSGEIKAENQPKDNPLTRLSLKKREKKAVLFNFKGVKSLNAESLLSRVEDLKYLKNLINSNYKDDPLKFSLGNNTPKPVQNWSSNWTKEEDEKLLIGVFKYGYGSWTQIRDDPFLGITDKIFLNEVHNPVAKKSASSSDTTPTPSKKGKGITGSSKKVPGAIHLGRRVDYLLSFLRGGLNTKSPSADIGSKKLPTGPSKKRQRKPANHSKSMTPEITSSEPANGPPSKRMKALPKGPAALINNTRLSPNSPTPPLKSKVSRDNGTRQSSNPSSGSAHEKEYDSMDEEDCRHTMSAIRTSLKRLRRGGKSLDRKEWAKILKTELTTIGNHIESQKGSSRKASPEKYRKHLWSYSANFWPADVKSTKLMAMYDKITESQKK

| Structure (SMILES) | Percent Effect [1] [%] | Percent Effect [2] [%] | Percent Effect [3] [%] | Percent Effect (Trypanosoma cruzi) [%] | Percent Effect [4] [%] | Percent Effect [5] [%] | Percent Effect (Homo sapiens) [%] | Percent Effect [6] [%] | Percent Effect [7] [%] | Percent Effect [8] [%] |
| --- | --- | --- | --- | --- | --- | --- | --- | --- | --- | --- |
| CN(C)C[C@H]1OC[C@@H]2CCN(S(=O)(=O)c3cccs3)C[C@@H]21 | -10.2 | 1.3 | 12.5 | -2.43 | -2.43 | 2.56 | 0.627 | -0.526 | -2.56 | 19.4 |
| CC(Nc1cccc(CN2CCOC2=O)c1)C(=O)N1CCNC1=O (stereo not given) | -10.4 | 7.69 | 2.33 | -5.16 | -2.46 | 2.3 | 28.2 | 2.39 | 8.43 | -2.72 |
| O=C1CN(Cc2ccc(-c3ccccc3C(=O)O)cc2)CCN1 | 1.19 | 12 | -5.14 | -4.73 | -1.33 | 14.1 | 27.5 | 1.06 | 0 | -24.4 |
| CC(C)Cc1nc(OCC(N)=O)c(C#N)c2c1CCC2 | -2.5 | 5.41 | 10.8 | -9.99 | 1.75 | 19.4 | 20.7 | 3.72 | 7.32 | -3.73 |
| CCc1c(C)nn(CCNC(=O)C2CCCN(C(=O)N(C)C)C2)c1C (stereo not given) | -6.94 | 5.41 | 6.18 | 2.04 | 6.64 | 7.36 | 10.5 | 5.85 | 14.6 | 41.1 |
| COc1ccc(C(C)NC(=O)NCCCn2cncn2)cc1F (stereo not given) | -2.93 | 16 | 2.65 | -0.602 | 1.77 | 8.57 | -15.1 | 6.84 | 17.9 | -9.21 |
| CC(C)(C)c1n[nH]c(C2CN(C(=O)CCc3cscn3)CCO2)n1 (stereo not given) | -2.17 | 7.69 | 15.8 | 4.41 | 5.33 | 0.597 | 6.37 | 3.35 | 13.2 | -1.16 |
| Cc1ccc(NC2CCN(C(=O)c3cnc(C)s3)CC2)nn1 | -3.62 | 10.7 | -0.486 | -3.01 | 0.887 | -0.594 | 15.9 | 5.79 | 12.8 | -6.74 |
| O=C(C1CCC1)N1CCn2c(COc3ncccn3)nnc2C1 | -7.65 | 3.9 | -3.93 | -5.36 | -11.7 | 12.8 | 6.38 | 0.526 | 5.13 | -2.55 |
| COc1ccc(S(N)(=O)=O)cc1C(=O)N(C)Cc1cc(C)on1 | 1.97 | 20.5 | -20.8 | 1.41 | -2.87 | 16 | 15.7 | 1.44 | 18.1 | -7.04 |
| COc1ccccc1-c1cc(C(F)(F)F)c2c(C)nn(CC(=O)O)c2n1 | 5.48 | 14.7 | -8.22 | -2.56 | 6.64 | 11.5 | 26.5 | -13.8 | -17.5 | -17.5 |
| Cc1ccc(C(=O)N2CCN(CCc3cccs3)CC2)c(=O)[nH]1 | -2.8 | 2.56 | -0.768 | -1.6 | 8.61 | -2.65 | 24.3 | 3.35 | 10.8 | -2.19 |
| CCCn1nc2c(cc1=O)CN(CC(=O)Nc1nnc(C)s1)CC2 | -7.9 | 13 | 10.3 | -3.92 | 3.07 | 11.8 | 1.49 | 2.94 | 9.41 | -8.62 |
| OC(CNCCn1cccn1)c1ccc(F)c(F)c1 (stereo not given) | 1.48 | 16 | -2.24 | 2.81 | 1.33 | 19.8 | 18.7 | 4.74 | 12.8 | -8.38 |
| CC(C)c1ncc(S(C)(=O)=O)c(C2CCCNC2)n1 (stereo not given) | -5.26 | 10.8 | 16.7 | 6.11 | 14.3 | 3.94 | -1.56 | 6.92 | 17.1 | -3.61 |
| CCCNC(=O)NCc1cccnc1OC | -1.2 | 13.3 | 0.677 | -0.803 | 2.66 | 14.2 | 18.8 | 2.63 | 10.3 | -6.38 |
| Cc1ccc(-c2cc(CN3CCCC(Cn4cncn4)C3)on2)cc1 (stereo not given) | -6.67 | 7.79 | -2.07 | -1.68 | 1.84 | 4.39 | 28 | 0 | 4.71 | -3.73 |
| COCCNC(=O)c1cc(S(=O)(=O)N2CCCCC2)cs1 | -1.54 | 0 | -4.58 | -1.07 | 1.05 | 14.6 | 19.3 | 0.532 | 2.44 | 2.87 |
| c1ccc(C(OCCNC2CCc3ncnn3C2)c2ccccc2)cc1 (stereo not given) | -5.97 | 10.4 | 5.43 | 5.41 | -4.3 | 0.526 | -3.8 | 0.98 | 18.8 | -13.3 |
| Cc1occc1C(=O)NCc1ccc(N2CCCC(C(N)=O)C2)cc1 (stereo not given) | -2.46 | 8 | -3.46 | -3.61 | 10.6 | 13 | 16.5 | 2.63 | 7.69 | -9.94 |
| Cc1nc(C2CCCN(C(=O)COCc3ccccc3Cl)C2)no1 (stereo not given) | 1.44 | -8 | 4.56 | -1.81 | 6.21 | -7.72 | 10.8 | -1.58 | -5.13 | 3.49 |
